Screen size: about 2,000 compounds; about 15 (0.8%) showed an effect of 50% or more. The sample as a whole holds a higher share of strong results than the screen did.

For this experiment, the system named is Balamuthia mandrillaris (ATCC PRA-291) trophozoites, axenic culture. Kind of experiment: primary screen, percent inhibition; higher = more effect of the substance.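 Also: 0% = vehicle wells and 100% = lysate wells.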 Particulars: 20 µM. In outline: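 Trophozoites (3,000/well) in axenic medium exposed to library drugs at 20 µM in 0.2% DMSO for 72 h; viability by CellTiter Glo luminescence at 2, 4 and 8 h. Controls: vehicle and freeze-thaw amoeba lysate; B-score corrects row, column and edge effects.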
On to `Clc1ccc(CSC(Cn2ccnc2)c2ccc(Cl)cc2Cl)cc1` (stereo not drawn), for which the “% Inhibition” value is reported as 15.3%.
To `CCOC(=O)c1ncn2c1CN(C)C(=O)c1cc(F)ccc1-2` belongs 7.85%; to `CCCCC1=NC2(CCCC2)C(=O)N1Cc1ccc(-c2ccccc2-c2nn[nH]n2)cc1`, 14.7%.
Regarding `O=C(O)C[C@H](O)C[C@H](O)/C=C/c1c(C2CC2)nc2ccccc2c1-c1ccc(F)cc1`, the “% Inhibition” value was 15.5%.
On to `O=S(=O)(O)CCS`, for which the “% Inhibition” value is reported as 8.32%.
To `CC[C@@H](C(=O)[C@@H](C)[C@@H](O)[C@H](C)[C@@H]1O[C@@H]([C@@H](CC)C(=O)O)CC[C@@H]1C)[C@H]1OC2(C=C[C@@H](O)[C@]3(CC[C@@](C)([C@H]4CC[C@](O)(CC)[C@H](C)O4)O3)O2)[C@H](C)C[C@@H]1C` (stereo partly drawn) belongs 19.1%; to `CN(C)CCC[C@@]1(c2ccc(F)cc2)OCc2cc(C#N)ccc21` [131042-L4], 26.2%; to `Cc1oncc1C(=O)Nc1ccc(C(F)(F)F)cc1`, 15%.
To `CC(=O)Oc1cc(C(C)C)c(OCCN(C)C)cc1C` belongs 24.8%.
For the molecule `CC(C)(C)NC[C@H](O)COc1nsnc1N1CCOCC1`, the “% Inhibition” value stood at -3.01%.
Regarding `COc1ccc(OC)c(C(O)C(C)N)c1` (stereo not drawn), the “% Inhibition” value was 16.7%.
As for `CCN(C)C(=O)Oc1cccc([C@H](C)N(C)C)c1` [756883-L2], the “% Inhibition” value is given as 25.9%.
As to `Cc1ccc(S(=O)(=O)NC(=O)NN2CCCCCC2)cc1`, the “% Inhibition” value stood at 32%.
As to `C=Cc1c(C)c2[n]3c1C=C1C(C)=C(CC)C4=[N+]1[Cu]31[n]3c(c(C)c(C(=O)O)c3=C(CC(=O)O)C3=[N+]1C(=C2)C(C)C3CCC(=O)O)=C4` (stereo not drawn), the “% Inhibition” value is listed as -2.1%.
To `O=C(O)COC(=O)Cc1ccccc1Nc1c(Cl)cccc1Cl` belongs -10.4%.
Turning to `CCC(=O)OCC(=O)[C@@]1(OC(=O)CC)[C@H](C)CC2C3C([C@@H](O)C[C@@]21C)[C@@]1(C)C=CC(=O)C=C1C[C@H]3Cl` (stereo partly drawn), the “% Inhibition” value amounted to 13.3%.
For `CC(C)C[C@H](NC(=O)[C@@H](Cc1c[nH]c2ccccc12)NC(=O)[C@H](Cc1ccc(O)cc1)NC(=O)[C@H](CO)NC(=O)[C@H](Cc1c[nH]c2ccccc12)NC(=O)[C@H](Cc1c[nH]cn1)NC(=O)[C@@H]1CCC(=O)N1)C(=O)N[C@@H](CCCN=C(N)N)C(=O)N1CCC[C@H]1C(=O)NCC(N)=O`, the “% Inhibition” value is given as 9.31%.
Regarding `O=C(O)c1cccnc1Nc1cccc(C(F)(F)F)c1`, the “% Inhibition” value was 25.3%.
The same measure for `O=C(O)CCCc1ccc(N(CCCl)CCCl)cc1`: -32.3%; for `CNCCC[C@]12CC[C@H](c3ccccc31)c1ccccc12`: 23.8%; for `CC(=O)N[C@@H](CS)C(=O)O` [129971-L5]: 0.0866%.
As for `CCC1C(C)=NN=C(c2ccc(OC)c(OC)c2)c2cc(OC)c(OC)cc21` (stereo not drawn), the “% Inhibition” value stood at 11.9%.
The same measure for `O=C(O)c1ccc[n+]([O-])c1`: 20.7%; for `Cc1cccc(C)c1NC1=NCCCS1`: 8.96%.
On to `COC1O[C@@H]2O[C@@]3(C)CC[C@H]4[C@H](C)CC[C@@H]([C@H]1C)[C@@]24OO3` (stereo partly drawn), for which the “% Inhibition” value is on record as -11.8%.
For the molecule `CCCCC(F)(F)[C@@]1(O)CC[C@H]2[C@@H](CC(=O)[C@@H]2CCCCCCC(=O)O)O1`, the “% Inhibition” value is listed as 20.6%.
Turning to `C[C@H](CCC(=O)O)[C@H]1CCC2C3C(=O)CC4CC(=O)CC[C@]4(C)C3CC(=O)[C@@]21C` (stereo partly drawn), the “% Inhibition” value was determined as 17.3%.
`CN(C)CCC=C1c2ccccc2C=Cc2ccccc21`: the “% Inhibition” value was determined as 23.3%.
`CCNC(=O)CCC/C=C\C[C@@H]1[C@@H](/C=C/[C@@H](O)CCc2ccccc2)[C@H](O)C[C@@H]1O`: the “% Inhibition” value is 22.9%.
As to `COc1ccc2c3c1O[C@H]1[C@@H](O)C=C[C@H]4[C@@H](C2)N(C)CC[C@@]341`, the “% Inhibition” value came out at 10.8%.
In the case of `CC(=O)OCC(=O)[C@@]12OC(C)(C)O[C@@H]1C[C@H]1[C@@H]3C[C@H](F)C4=CC(=O)C=C[C@]4(C)[C@@]3(F)[C@@H](O)C[C@@]12C`, the “% Inhibition” value is listed as 11.4%.
To `O=C(O)CCCCC1CCSS1` (stereo not drawn) belongs 21.9%; to `O=C(O)C1=C(CSc2nnnn2CS(=O)(=O)O)CS[C@@H]2C(NC(=O)[C@H](O)c3ccccc3)C(=O)N12` (stereo partly drawn), 15.1%.

The % Inhibition is the change of the read-out against control, counted positive when it falls.

These data come from publication PMC6212833.
